Reference: PubChem BioAssay (NCATS)
Inconclusive results are not listed. Where a call stands in place of a potency, no number is given. Active and inactive are the calls of the source. Calls follow the shape of the dose curve; as a rule, active = well fitted curve in the direction sought with a large enough effect; inconclusive = small, poorly fitted or top-dose-only effect, or another doubt; inactive = no such curve, though single readings can be large; an effect the other way counts as inactive or inconclusive.

Columns and labels:
[1] = qHTS of pediatric cancer cell lines to identify multiple opportunities for drug repurposing: Primary screen for SK-N-MC cells (AID 1347093); also: potency is read from the fitted curve at half-maximal effect
Summary of the method: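 Metabolically active cells were quantified by ATP-dependent luminescence (CellTiter-Glo, 15 min at room temperature) following 48 h treatment. Cells had been plated at 500-1,000 per well and settled for 5 h beforehand.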

[2] = qHTS of pediatric cancer cell lines to identify multiple opportunities for drug repurposing: Primary screen for LAN-5 cells (AID 1347100); also: potency is read from the fitted curve at half-maximal effect
Summary of the method: (§1)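 Viability after 48 h compound treatment at 37C, 500-1,000 cells/well, read as ATP luminescence with CellTiter-Glo. Primary screens used 11-point (MIPE, 0.78 nM-46 µM) or 8-point (NPC, 0.59 nM-46 µM) final concentrations; follow-up screens used 11-point dilutions.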

[3] = qHTS of pediatric cancer cell lines to identify multiple opportunities for drug repurposing: Primary screen for BT-37 cells (AID 1347094); also: potency is read from the fitted curve at half-maximal effect
Summary of the method: (§2)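 ATP-based luminescence (CellTiter-Glo) quantifies viability after a 48-hour exposure. Compounds are dosed across 8 or 11 final concentrations; DMSO and 2.3 µM bortezomib serve as controls.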

[4] = qHTS of pediatric cancer cell lines to identify multiple opportunities for drug repurposing: Primary screen for NB-EBc1 cells (AID 1347095)
Summary of the method: as §2

[5] = qHTS of pediatric cancer cell lines to identify multiple opportunities for drug repurposing: Primary screen for U-2 OS cells (AID 1347096); also: nearly all actives have a fitted effect of over 50% in size; also: potency is read from the fitted curve at half-maximal effect
Summary of the method: as §1

[6] = qHTS of pediatric cancer cell lines to identify multiple opportunities for drug repurposing: Primary screen for Saos-2 cells (AID 1347097); also: nearly all actives have a fitted effect of over 40% in size; also: potency is read from the fitted curve at half-maximal effect
Summary of the method: as §2

[7] = qHTS of pediatric cancer cell lines to identify multiple opportunities for drug repurposing: Primary screen for SK-N-SH cells (AID 1347098); also: nearly all actives have a fitted effect of over 65% in size; also: potency is read from the fitted curve at half-maximal effect
Summary of the method: (§3)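 Cells (500-1,000/well) rested 5 h, then received compounds for 48 h; metabolically active cells were measured by CellTiter-Glo luminescence. Final concentrations spanned up to 46 µM (MIPE, 11-point) or 0.59 nM-46 µM (NPC, 8-point) in primary screens, 11-point in follow-ups.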

[8] = qHTS of pediatric cancer cell lines to identify multiple opportunities for drug repurposing: Primary screen for NB1643 cells (AID 1347099); also: nearly all actives have a fitted effect of over 50% in size; also: potency is read from the fitted curve at half-maximal effect
Summary of the method: as §2

[9] = qHTS of pediatric cancer cell lines to identify multiple opportunities for drug repurposing: Primary screen for BT-12 cells (AID 1347101); also: nearly all actives have a fitted effect of over 25% in size; also: potency is read from the fitted curve at half-maximal effect
Summary of the method: as §3

[10] = qHTS of pediatric cancer cell lines to identify multiple opportunities for drug repurposing: Primary screen for Rh18 cells (AID 1347102); also: nearly all actives have a fitted effect of over 65% in size; also: potency is read from the fitted curve at half-maximal effect
Summary of the method: as §1

| SMILES | Potency [1] | Potency [2] | Potency [3] | Potency [4] | Potency [5] | Potency [6] | Potency [7] | Potency [8] | Potency [9] | Potency [10] |
| --- | --- | --- | --- | --- | --- | --- | --- | --- | --- | --- |
| COC(=O)C1=C(C)NC(C)=C(C(=O)OC(C)(C)CN(C)CCC(c2ccccc2)c2ccccc2)C1c1cccc([N+](=O)[O-])c1 (configuration not stated) | 13.3 µM (active) | 18.8 µM (active) |  |  |  |  |  |  |  |  |
| NC1=NCC2c3ccccc3Cc3ccccc3N12 (configuration not stated) |  | inactive | inactive | inactive | inactive | inactive | inactive | inactive |  |  |
| CC(C)COCC(CN(Cc1ccccc1)c1ccccc1)N1CCCC1 (configuration not stated) | 16.8 µM (active) |  | 27.6 µM (active) |  |  | 26.6 µM (active) | 27.3 µM (active) | 29.9 µM (active) |  |  |
| C[C@]12CC[C@@H]3c4ccc(O)cc4C[C@@H](CCCCCCCCCS(=O)CCCC(F)(F)C(F)(F)F)[C@H]3[C@@H]1CC[C@@H]2O (some centres not stated) | 9.44 µM (active) | inactive | inactive | inactive | inactive |  |  | inactive | inactive | inactive |
| OC(CCN1CCCCC1)(c1ccccc1)C1CCCCC1 (configuration not stated) | inactive | inactive |  | inactive | inactive |  |  | inactive |  | inactive |
| CC(=O)[C@]1(O)Cc2c(O)c3c(c(O)c2[C@@H](O[C@H]2C[C@H](N)[C@H](O)[C@H](C)O2)C1)C(=O)c1ccccc1C3=O | 0.237 µM (active) |  | 0.174 µM (active) |  | 6.68 µM (active) | 3.35 µM (active) | 0.433 µM (active) | 0.376 µM (active) | 0.55 µM (active) | 0.422 µM (active) |
| CC(=O)Nc1nnc(S(N)(=O)=O)s1 | inactive | inactive | inactive | inactive | inactive |  | inactive | inactive | inactive | inactive |
| Nc1ncn([C@@H]2O[C@H](CO)[C@@H](O)[C@H]2O)c(=O)n1 | 21.1 µM (active) |  | 12.3 µM (active) |  |  |  |  | 7.5 µM (active) | 8.71 µM (active) |  |
| CC(N=C(NC#N)Nc1ccncc1)C(C)(C)C (configuration not stated) | inactive | inactive | inactive | inactive | inactive | inactive |  | inactive | inactive | inactive |
| Cc1nc2c([nH]1)c(=O)n(C)c(=O)n2Cc1ccco1 |  | inactive | inactive | inactive | inactive | inactive | inactive | inactive | inactive | inactive |
| CCCN(CCC)CCc1cccc2c1CC(=O)N2 | inactive | inactive | inactive | inactive | inactive |  | inactive | inactive | inactive | inactive |
| CCN(Cc1ccncc1)C(=O)C(CO)c1ccccc1 (configuration not stated) |  | inactive | inactive | inactive | inactive | inactive | inactive | inactive | inactive | inactive |
| CNC1(C)C2CCC(C2)C1(C)C (configuration not stated) | inactive | inactive | inactive | inactive | inactive |  | inactive | inactive | inactive | inactive |
| CCN(CC)CCOCCOC(=O)C1(c2ccccc2)CCCC1 | inactive | inactive |  | inactive | inactive | inactive | inactive | inactive | inactive | inactive |
| CCOC(=O)c1cnc2c(cnn2CC)c1NN=C(C)C | inactive | inactive | inactive | inactive | inactive |  |  | inactive | inactive | inactive |
| C[C@@H](O)[C@H]1C(=O)N2C(C(=O)O)=C(SCCN=CN)C[C@H]12 | inactive | inactive | inactive | inactive | inactive |  | inactive | inactive | inactive | inactive |
| C#CCN(C)CCCOc1ccc(Cl)cc1Cl | inactive | inactive | inactive | inactive | inactive |  | inactive | inactive | inactive | inactive |
| Cc1nc2sccn2c(=O)c1CCN1CCC(=C(c2ccc(F)cc2)c2ccc(F)cc2)CC1 |  | inactive | inactive |  | inactive |  |  | inactive |  | inactive |
| COC(=O)[C@@H](N)Cc1ccc(O)c(O)c1 |  | inactive | inactive | inactive | inactive |  | inactive | inactive | inactive | inactive |
| COC(=O)C1=C(C)NC(C)=C(C(=O)OCCN(C)Cc2ccccc2)C1c1cccc([N+](=O)[O-])c1 (configuration not stated) |  |  |  |  |  | 29.9 µM (active) | 4.33 µM (active) | 21.1 µM (active) |  |  |
| O=C(CCCN1CCC(O)(c2cccc(C(F)(F)F)c2)CC1)c1ccc(F)cc1 |  | inactive | inactive | inactive | inactive |  | inactive | inactive |  |  |
| CCCCCN(CCCCC)C(=O)C(CCC(=O)O)NC(=O)c1ccc(Cl)c(Cl)c1 (configuration not stated) |  | inactive | inactive | inactive | inactive | inactive | inactive | inactive | inactive | inactive |
| CN1C[C@H](C(=O)N[C@]2(C)O[C@@]3(O)[C@@H]4CCCN4C(=O)[C@H](Cc4ccccc4)N3C2=O)C[C@@H]2c3cccc4[nH]cc(c34)C[C@H]21 |  | inactive | inactive | inactive | inactive |  | 30.7 µM (active) | inactive |  |  |
| CCN(CC)CCCN(c1ccccc1)C1Cc2ccccc2C1 |  |  | inactive | inactive | inactive | inactive |  | inactive |  | inactive |
| CCCCNc1c(C(=O)OCC)c(C)nc2c1cnn2CC |  |  | inactive | inactive | inactive | 26.6 µM (active) |  | inactive | inactive | inactive |
| Fc1ccc(C(c2ccc(F)cc2)N2CCN(C/C=C/c3ccccc3)CC2)cc1 |  |  |  |  |  |  |  | inactive |  | inactive |
| COCCOC(=O)C1=C(C)NC(C)=C(C(=O)OC(C)C)C1c1cccc([N+](=O)[O-])c1 (configuration not stated) |  |  |  |  | inactive |  | inactive | inactive |  | 18.8 µM (active) |
| CCNC(=O)N1CCN(CCCC(c2ccc(F)cc2)c2ccc(F)cc2)CC1 |  | inactive |  | inactive | inactive | inactive | 30.7 µM (active) | inactive |  | inactive |
| CCCCCCCC/C=C\CCCCCCCC(=O)NCc1ccc(O)c(OC)c1 |  |  | inactive |  | inactive |  | inactive | inactive |  | inactive |
| Cc1ccc(Cl)c(Nc2ccccc2C(=O)O)c1Cl |  | inactive | inactive |  | inactive |  |  |  | inactive | inactive |
